This passage reports Potency results from PubChem BioAssay (NCATS).

Test [1] has as its target Cytochrome P450 2C9 (Homo sapiens) (UniProt P11712). Nature of the test: Cytochrome P450 family 2 subfamily C member 9 (CYP2C9) small molecule antagonists: luciferase biochemical (cell-free) qHTS assay (AID 1645842). Note: nearly all actives have a fitted effect of over 55% in size. In a few lines: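 Luminescence, after 20 min with luciferin detection reagent, reflected CYP2C9 turnover during a 1 h NADPH-driven reaction at 37C. Enzyme-substrate mix contained 0.4% bovine serum albumin and was preincubated with compound 10 min at room temperature.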

Test [2] is described as follows: Primary qHTS for inhibitors of nuclear receptor binding SET domain protein 2 (NSD2) in an isogenic RCH-ACV NSD2 p.E1099K mutant (9B) (AID 1645876; active = well fitted curve in the direction sought with a large enough effect; an effect the other way counts as inactive or inconclusive; note: nearly all actives have a fitted effect of over 70% in size). On the technique in general: qHTS replaces the single test concentration by a dilution series.
Test [3] is described as follows: Primary qHTS for inhibitors of nuclear receptor binding SET domain protein 2 (NSD2) in an RCH-ACV wild type WT cells (2C) (AID 1645877; active = well fitted curve in the direction sought with a large enough effect; an effect the other way counts as inactive or inconclusive; note: nearly all actives have a fitted effect of over 70% in size).
In test [4] the target is Cytochrome P450 2D6 (Homo sapiens) (UniProt P10635). Nature of the test: Cytochrome P450 family 2 subfamily D member 6 (CYP2D6) small molecule antagonists: luciferase biochemical (cell-free) qHTS assay (AID 1645840). Note: nearly all actives have a fitted effect of over 55% in size. In a few lines: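 P450-Glo luminescent screen: recombinant CYP2D6 enzyme–proluciferin substrate mix preincubated with compound 10 min at room temperature, then NADPH regeneration added for 1 h at room temperature. Detection reagent added for 20 min; luciferin light read as relative luminescence units.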
Sequence of Cytochrome P450 2D6 (Homo sapiens) (P10635 whole entry, looked up): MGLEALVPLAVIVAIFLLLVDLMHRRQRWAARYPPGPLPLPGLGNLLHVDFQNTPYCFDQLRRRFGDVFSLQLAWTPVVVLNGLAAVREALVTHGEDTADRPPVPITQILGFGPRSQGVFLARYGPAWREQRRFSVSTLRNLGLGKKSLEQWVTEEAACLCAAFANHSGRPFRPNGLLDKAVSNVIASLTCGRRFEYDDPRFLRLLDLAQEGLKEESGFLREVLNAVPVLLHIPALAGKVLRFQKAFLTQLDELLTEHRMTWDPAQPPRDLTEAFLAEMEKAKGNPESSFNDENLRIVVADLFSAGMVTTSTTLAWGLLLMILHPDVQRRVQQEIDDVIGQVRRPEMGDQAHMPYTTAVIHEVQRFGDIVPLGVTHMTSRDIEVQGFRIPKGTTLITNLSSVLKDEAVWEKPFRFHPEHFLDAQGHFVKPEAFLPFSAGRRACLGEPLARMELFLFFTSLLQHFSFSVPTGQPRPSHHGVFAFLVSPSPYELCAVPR

Test [5] has as its target N-terminal Xaa-Pro-Lys N-methyltransferase 1 (Homo sapiens) (UniProt Q9BV86). Nature of the test: Confirmatory qHTS for Inhibitors of N-terminal methyltransferase 1 (NTMT1): MTaseGlo Assay (AID 1645874; active = well fitted curve in the direction sought with a large enough effect; an effect the other way counts as inactive or inconclusive; note: nearly all actives have a fitted effect of over 65% in size). In a few lines: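 Luminescent MTase-Glo read-out of SAH. 125 nM NTMT1, 100 uM SAM, 1 uM SPKRIA substrate, 30 min RT reaction after 15 min compound preincubation. Normalized to no-enzyme and DMSO controls; Hill fit.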

The structures appear in SMILES notation. Several values for one entry are separate records, joined by “and”; a condition that tells them apart may be missing. Identical values can stand only once. Inconclusive results are not listed. Values without a mark were called inactive. Activity calls are given as the source filed them. Unless noted, calls come from the whole dose curve; as a rule, active = well fitted curve in the direction sought with a large enough effect in the repeat runs; inconclusive = weak or mixed curves; inactive = no such curve, though single readings can be large; an effect the other way counts as inactive or inconclusive.
Potency is the fitted concentration of half-maximal effect.

Sequence of Cytochrome P450 2C9 (Homo sapiens) (P11712 whole entry, looked up): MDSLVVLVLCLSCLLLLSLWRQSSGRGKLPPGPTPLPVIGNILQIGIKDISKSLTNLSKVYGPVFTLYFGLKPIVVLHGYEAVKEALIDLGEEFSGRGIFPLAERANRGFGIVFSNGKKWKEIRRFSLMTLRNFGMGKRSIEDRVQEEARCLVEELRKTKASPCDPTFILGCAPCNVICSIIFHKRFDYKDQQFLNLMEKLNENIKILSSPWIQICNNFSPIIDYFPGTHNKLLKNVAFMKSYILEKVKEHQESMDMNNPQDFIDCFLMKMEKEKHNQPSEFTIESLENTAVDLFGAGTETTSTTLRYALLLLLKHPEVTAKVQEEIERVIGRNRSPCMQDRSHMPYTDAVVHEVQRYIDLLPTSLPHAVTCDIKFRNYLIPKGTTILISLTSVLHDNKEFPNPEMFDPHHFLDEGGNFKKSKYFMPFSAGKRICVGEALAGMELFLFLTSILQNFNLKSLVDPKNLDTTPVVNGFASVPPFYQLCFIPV
Sequence of N-terminal Xaa-Pro-Lys N-methyltransferase 1 (Homo sapiens) (Q9BV86 whole entry, looked up): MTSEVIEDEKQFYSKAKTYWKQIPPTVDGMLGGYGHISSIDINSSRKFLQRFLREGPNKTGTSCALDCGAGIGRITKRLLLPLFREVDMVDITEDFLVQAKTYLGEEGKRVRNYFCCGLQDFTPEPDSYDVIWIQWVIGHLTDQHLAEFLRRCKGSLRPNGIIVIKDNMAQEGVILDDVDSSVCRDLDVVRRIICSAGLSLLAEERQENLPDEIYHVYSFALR

`CCOc1cc(C(C)(C)C)ccc1C1=N[C@@](C)(c2ccc(Cl)cc2)[C@@](C)(c2ccc(Cl)cc2)N1C(=O)N1CCN(CC(=O)N2CCOCC2)CC1`: the results for the Potency in test [1], in test [2] and in test [3] were 21.3 µM (active), 1.03 µM (active) and 1.03 µM (active), respectively.
For the compound `Nc1nccc(-c2c(-c3ccc(F)cc3)ncn2C2CCCCC2)n1`, the Potency was 15.1 µM (active) in test [4]; 16.9 µM (active) in test [1]; 9.16 µM (active) and 11.8 µM (active) in test [2]; 14.5 µM (active) and 10.5 µM (active) in test [3].
On to `CCOC(=O)[C@H](CCc1ccccc1)N[C@H]1CCCN2CCC[C@@H](C(=O)O)N2C1=O`, for which the Potency entry in test [4] and in test [1] was “inactive” throughout.
For `Cc1cc2occ(CN(C)CCN(C)Cc3cn(-c4cccc(C(F)(F)F)c4)c4ccccc34)c(=O)c2cc1C`, the Potency in test [4] was 4.77 µM (active); in test [1], 21.3 µM (active); in test [2], 7.28 µM (active); in test [3], 7.28 µM (active).
With `CC(C)(O)C(=O)N1CCN(c2ccc(C(F)(F)F)c(C3=C(c4c[nH]c5ccccc45)C(=O)NC3=O)c2)CC1`, the Potency was 21.3 µM (active) in test [4], 3.79 µM (active) in test [1], 1.15 µM (active) in test [2] and 1.03 µM (active) in test [3].
Turning to `CCCC1(CCC)CCC2(CCN(CCCN(CC)CC)C2)CC1`, the Potency in test [5] was 50.1 µM (active); in test [2], 2.63 µM (active); in test [3], 2.09 µM (active).
Take `C=CC(=O)N1CCCC(n2nc(-c3ccc(Oc4ccccc4)cc3)c3c(N)ncnc32)C1` (configuration not stated): the Potency in test [4] is 19 µM (active); in test [1], 3.79 µM (active).
On to `CNc1ccc([N+](=O)[O-])c(Nc2ccc3[nH]ncc3c2)n1`, for which the values for the Potency in test [1], in test [2] and in test [3] were 0.756 µM (active), 7.28 µM (active) and 7.28 µM (active), respectively.
Take `COc1ccccc1OCCNCC(O)CCOc1cccc2[nH]c3ccccc3c12` (configuration not stated): the Potency in test [4] is 0.301 µM (active); in test [1], 0.301 µM (active); in test [2] it was 18.3 µM (active); in test [3], 14.5 µM (active).
For `CN1CC(O)c2cc(N=NC(N)=O)c(O)cc21` (configuration not stated), the Potency entry in test [4] and in test [1] was “inactive” each time.
As for `CCS(=O)c1nc(-c2cccc(OCc3ccccc3)c2)cc(C(F)(F)F)n1` (configuration not stated), the results for the Potency in test [1], in test [2] and in test [3] were 10.7 µM (active), 5.15 µM (active) and 3.25 µM (active), respectively.
Take `C=CC(=O)Nc1cccc(Nc2nc(Nc3ccc(OCCOC)cc3)ncc2F)c1`: the Potency in test [1] is 3.38 µM (active); in test [2] it was 3.72 µM (active); in test [3], 3.72 µM (active).
For the compound `CC#C[C@@H](CC(=O)O)c1ccc(OCc2ccc(CN3CCC4(C=Cc5ccccc54)CC3)s2)cc1`, the Potency in test [4] is 15.1 µM (active); in test [1], 23.9 µM (active).
As for `O=C(NCCCN1CCOCC1)c1cnn2c(-c3ccccc3)cc(-c3ccccc3)nc12`, the Potency result in test [4], in test [2] and in test [3] was “inactive” throughout. Moreover, in test [1], the Potency was 3.79 µM (active).
For the compound `COC(C)=O`, the Potency entry in test [4] and in test [1] was “inactive” in each case.
As for `O=C(Nc1ccccc1)c1ccc(Nc2nnc(-c3ccc(O)cc3)c3ccccc23)cc1`, the Potency result in test [4] and in test [5] was “inactive” in each case. Also, the Potency in test [1] was 6.01 µM (active).
On to `CCn1c(=O)n([C@H]2CCCN(c3nccc(-c4cc5ccccc5o4)n3)C2)c2ccccc21`, for which the Potency result in test [4] is “inactive”. Further, in test [1], the Potency is 1.69 µM (active).
As for `Cn1cc(-c2ccc(F)c(C(F)(F)F)c2)nc1C1CCN(c2ncnc3[nH]ncc23)CC1`, the Potency entry in test [4], in test [1], in test [2] and in test [3] was “inactive” in each case.
For the compound `CCC(=O)Oc1ccc2c(c1)CC[C@@H]1[C@@H]2CC[C@]2(C)[C@@H](OC(=O)CC)CC[C@@H]12`, the Potency result in test [4] was “inactive”. The Potency in test [1] is 15.1 µM (active).
With `O=C1C(c2[nH]c3ccc(S(=O)(=O)O)cc3c2O)=Nc2ccc(S(=O)(=O)O)cc21`, the Potency entry in test [4] and in test [1] was “inactive” each time.
For `CN[C@@H]1CCc2[nH]c3ccc(C(N)=O)cc3c2C1`, the Potency entry in test [4] and in test [1] was “inactive” throughout.
As for `CCC(=O)O`, the Potency entry in test [4] and in test [1] was “inactive” in each case.
`CCCC(CCC)C(N)=O`: the Potency result in test [4] and in test [1] was “inactive” each time.
In the case of `Fc1ccc(-n2cc(CCCCN3CCC4(CC3)OCc3ccccc34)c3ccccc32)cc1`, the Potency in test [4] is 0.601 µM (active); in test [1], 2.39 µM (active); in test [2], 7.28 µM (active); in test [3], 6.49 µM (active).
On to `N#Cc1cc(C2=Nc3ccc(Br)cc3NC(=O)C2)ccn1`, for which, in test [4], the Potency is 0.477 µM (active). Moreover, in test [2], the Potency result is “inactive”.
`Cc1cc(C)nc(SCC(=O)Nc2ncc(Cc3cccc4ccccc34)s2)n1`: the Potency result in test [4] and in test [3] was “inactive” each time. Further, the Potency in test [1] is 10.7 µM (active).
In the case of `CN(C)CC1CCn2c(c(C3=C(c4cn(C)c5ccccc45)C(=O)NC3=O)c3ccccc32)C1` (configuration not stated), the Potency was 7.28 µM (active) in test [2] and 5.15 µM (active) in test [3].
On to `Cc1sc2c(c1C)C(c1ccc(Cl)cc1)=N[C@@H](CC(=O)Nc1ccc(OCCOCCOCCOCCNc3cccc4c3C(=O)N(C3CCC(=O)NC3=O)C4=O)cc1)c1nnc(C)n1-2` (some centres not stated), for which the Potency was 4 nM (active) and 10.5 nM (active) in test [2]; 3.2 nM (active) and 14.8 nM (active) in test [3].
